“And” between values parts separate entries of the source, which are not always exact repeats. Equal entries are not always repeated. The panel holds about 79,000 compounds, 15% with a hit somewhere; the sample as a whole holds those more often. Some compounds were tested as several samples or in several runs, with calls that do not always agree. The source made the active and inactive calls. Rule as the data show it: active = growth inhibition above about 70%; inactive = the rest.
Assays:
[1] = NCI Yeast Anticancer Drug Screen. Data for the rad50 strain (AID 155);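 also: 0% = growth of vehicle-only cultures of the same strain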; conditions: S. cerevisiae rad50 strain growth inhibition, stronger effect = higher value
Procedure, shortened: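 Growth of the mutant yeast was measured after compound exposure and referenced to vehicle-treated cultures.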

[2] = NCI Yeast Anticancer Drug Screen. Data for the mec2-1 strain (AID 157); conditions: S. cerevisiae mec2-1 strain, stronger effect = higher value
Procedure, shortened: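 mec2-1 yeast strain, carrying an alteration in DNA damage repair or cell cycle control, was exposed to compounds; growth inhibition was measured relative to vehicle-treated controls.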

[3] = NCI Yeast Anticancer Drug Screen. Data for the sgs1 mgt1 strain (AID 161);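 also: 0% = growth of cultures given vehicle only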; conditions: S. cerevisiae sgs1 mgt1 strain, stronger effect = higher value
Procedure, shortened: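 Growth of a repair-deficient yeast mutant was monitored after compound treatment and expressed as inhibition relative to vehicle-treated cultures.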

[4] = NCI Yeast Anticancer Drug Screen. Data for the cln2 rad14 strain (AID 165);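 also: 0% = growth equal to vehicle treated cultures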; conditions: S. cerevisiae cln2 rad14 strain, stronger effect = higher value
Procedure, shortened: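 Yeast carrying cln2 and rad14 alterations (cell cycle control and DNA damage repair) were exposed to compounds. Growth inhibition was measured against vehicle-treated controls.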

[5] = NCI Yeast Anticancer Drug Screen. Data for the bub3 strain (AID 167); conditions: S. cerevisiae bub3 mutant strain, stronger effect = higher value
Procedure, shortened: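 Whole-cell yeast assay. The mutant strain was incubated with compounds, and growth inhibition was determined by comparison with vehicle-treated cells.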

[6] = NCI Yeast Anticancer Drug Screen. Data for the wt2 strain (AID 169);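 also: 0% = growth of vehicle-treated yeast cultures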; conditions: S. cerevisiae wt2 strain growth inhibition, stronger effect = higher value
Procedure, shortened: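 Yeast cells were exposed to test compounds, and growth inhibition was measured relative to vehicle-treated controls.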

[7] = NCI Yeast Anticancer Drug Screen. Data for the mlh1 rad18 strain (AID 175); conditions: S. cerevisiae mlh1 rad18 strain growth inhibition, stronger effect = higher value
Procedure, shortened: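 Growth inhibition of the yeast strain was measured after compound exposure and expressed relative to vehicle-treated controls. The strain carries defined defects in DNA damage repair.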

[8] = at 5.0 µM (retest, dose inferred, filed as 0.5)
[9] = at 50.0 µM (retest, dose inferred, filed as 5.0)

Measured: growth inhibition

O=C1C=CC(=CC=C2C=CN(CCCCCCCCCCCO)C=C2)C=C1
inactive: [1]; [8] 12% and 36% | [2]; [8] 6% and 40% | [3]; [8] -10% and 44% | [4]; [8] 7% and 18% | [5]; [8] -3% and 34%
93% (active) and 3% (inactive): [1]; [9]
88.8% (active) and 49.2% (inactive): [1]; at 50.0 µM
98% (active) and 2% (inactive): [5]; [9]
83% (active) and 50.6% (inactive): [5]; at 50.0 µM
85.5% (active) and 65% (inactive): [2]; at 50.0 µM
90% (active) and -2% (inactive): [2]; [9]
91% (active) and -8% (inactive): [4]; [9]
93% (active) and 2% (inactive): [3]; [9]
82.7% (active) and 57.4% (inactive): [4]; at 50.0 µM
87.6% (active) and 62.8% (inactive): [3]; at 50.0 µM

[N-]=[N+]=NC(=O)Nc1cccc(C(F)(F)F)c1
inactive: [1]; [8] 8% | [2]; [8] -1% | [3]; [8] 2% | [4]; [8] -3% | [5]; [8] 14%
active: [1]; [9] 99% | [1]; at 50.0 µM 99% | [2]; [9] 99% | [2]; at 50.0 µM 99% | [3]; [9] 99% | [3]; at 50.0 µM 98.5% | [4]; [9] 99% | [4]; at 50.0 µM 97.8% | [5]; [9] 98% | [5]; at 50.0 µM 98.5%

COc1ccc(Cc2ccc(O)cc2)cc1
inactive: [1]; [8] 41% | [1]; at 50.0 µM 33.3% | [2]; [8] 40% | [2]; at 50.0 µM 27.8% | [3]; [8] -9% | [3]; [9] 47% | [3]; at 50.0 µM 52.8% | [4]; [8] 42% | [4]; [9] 8% | [4]; at 50.0 µM -20.9% | [5]; [8] -16% | [5]; [9] 49% | [5]; at 50.0 µM 30.9% | [6]; at 1.2 µM -12% | [6]; at 3.7 µM -8% | [6]; at 11.0 µM -9% | [6]; at 33.0 µM 6% | [6]; at 100.0 µM 11% | [7]; [8] 27% | [7]; [9] 54% | [7]; at 50.0 µM 28.8%
active: [1]; [9] 79% | [2]; [9] 88%

Cc1n(Cc2ccccc2)c2c([n+]1C)C(=O)c1ccccc1C2=O
inactive: [1]; [8] 44% | [2]; [8] 50% | [3]; [8] 55% | [4]; [8] 34%
active: [1]; [9] 97% | [1]; at 50.0 µM 86.2% | [2]; [9] 98% | [2]; at 50.0 µM 91.8% | [3]; [9] 98% | [3]; at 50.0 µM 91.2% | [4]; [9] 92% | [4]; at 50.0 µM 89.2% | [5]; [8] 72% | [5]; [9] 98% | [5]; at 50.0 µM 89.2% | [7]; [8] 78% | [7]; [9] 97%

CCOC(=O)c1c[nH]c2cc(C(F)(F)F)ccc2c1=O
inactive: [1]; [8] 52% | [1]; at 50.0 µM 52% | [2]; at 50.0 µM -0.25% | [3]; [8] -23% | [3]; [9] -11% | [3]; at 50.0 µM 26.3% | [4]; [8] 9% | [4]; [9] 24% | [4]; at 50.0 µM 9.15% | [5]; [8] 22% | [5]; [9] 2% | [5]; at 50.0 µM 69.9% | [6]; at 1.2 µM -3% | [6]; at 3.7 µM -8% | [6]; at 11.0 µM -9% | [6]; at 33.0 µM -10% | [6]; at 100.0 µM -10%
active: [1]; [9] 93% | [2]; [8] 74% | [2]; [9] 96%

Clc1ccc2c(c1)[nH]c1c2nc2ccccn21
active: [1]; [9] 95% | [2]; [9] 98% | [3]; [9] 95% | [4]; [9] 95% | [5]; [9] 97%
15.2% (inactive) and 79.2% (active): [5]; at 50.0 µM
62.9% (inactive) and 83.2% (active): [1]; at 50.0 µM
inactive: [1]; [8] 21% | [2]; [8] 19% | [2]; at 50.0 µM -11.3% and 67.4% | [3]; [8] 50% | [4]; [8] 47% | [5]; [8] 36%
19.4% (inactive) and 85.7% (active): [3]; at 50.0 µM
25.2% (inactive) and 77.5% (active): [4]; at 50.0 µM

C=C1CC2(CC(c3ccccc3C)OC(c3ccccc3C)C2)OC1=O (stereo not given)
active: [1]; [9] 85% | [1]; at 50.0 µM 77.7% | [2]; [9] 94% | [2]; at 50.0 µM 83.7% | [3]; [8] 76% | [3]; [9] 83% | [3]; at 50.0 µM 84.1% | [4]; [8] 83% | [4]; [9] 91% | [4]; at 50.0 µM 84% | [5]; [8] 74% | [5]; [9] 87% | [5]; at 50.0 µM 78.4% | [7]; [8] 80% | [7]; [9] 90%
inactive: [1]; [8] 54% | [2]; [8] 53%

Cc1c2ccccc2c(C=O)c2ccccc12
active: [1]; [9] 96% | [1]; at 50.0 µM 86.2% | [2]; [9] 99% | [2]; at 50.0 µM 89% | [3]; at 50.0 µM 91.2% | [4]; at 50.0 µM 88.2% | [5]; at 50.0 µM 88.5% | [6]; at 100.0 µM 93% | [7]; [9] 99% | [7]; at 50.0 µM 87.4%
inactive: [1]; [8] 40% | [2]; [8] 44% | [3]; [8] -13% | [3]; [9] 57% | [4]; [8] 50% | [4]; [9] 59% | [5]; [8] 2% | [5]; [9] 67% | [6]; at 1.2 µM -11% | [6]; at 3.7 µM -16% | [6]; at 11.0 µM -4% | [6]; at 33.0 µM 23% | [7]; [8] 40%

Reference: PubChem BioAssay (NCI)
